The panel holds about 79,000 compounds, 15% with a hit somewhere; the sample as a whole holds those more often. Unmarked numbers belong to inactive results. Active and inactive are the calls of the source. Cut-off read from the data, not from the text of the source: active = growth inhibition above about 70%; inactive = the rest.
What was measured:
[1] = NCI Yeast Anticancer Drug Screen. Data for the rad50 strain (AID 155);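 note: 0% = growth of vehicle-only cultures of the same strain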; settings: S. cerevisiae rad50 strain growth inhibition, stronger effect = higher value; at 50.0 µM unless noted
Procedure, shortened: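 Genetically altered yeast (DNA repair pathway); compound treatment; growth inhibition vs vehicle ctrl.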

[2] = NCI Yeast Anticancer Drug Screen. Data for the mec2-1 strain (AID 157); settings: S. cerevisiae mec2-1 strain, stronger effect = higher value; at 50.0 µM unless noted
Procedure, shortened: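 mec2-1 yeast strain, carrying an alteration in DNA damage repair or cell cycle control, was exposed to compounds; growth inhibition was measured relative to vehicle-treated controls.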

[3] = NCI Yeast Anticancer Drug Screen. Data for the sgs1 mgt1 strain (AID 161);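 note: 0% = growth of cultures given vehicle only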; settings: S. cerevisiae sgs1 mgt1 strain, stronger effect = higher value; at 50.0 µM unless noted
Procedure, shortened: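 Compounds are added to genetically altered yeast, and growth is compared with cultures given vehicle alone to give percent inhibition.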

[4] = NCI Yeast Anticancer Drug Screen. Data for the cln2 rad14 strain (AID 165);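 note: 0% = growth equal to vehicle treated cultures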; settings: S. cerevisiae cln2 rad14 strain, stronger effect = higher value; at 50.0 µM unless noted
Procedure, shortened: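 Yeast carrying cln2 and rad14 alterations (cell cycle control and DNA damage repair) were exposed to compounds. Growth inhibition was measured against vehicle-treated controls.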

[5] = NCI Yeast Anticancer Drug Screen. Data for the bub3 strain (AID 167); settings: S. cerevisiae bub3 mutant strain, stronger effect = higher value; at 50.0 µM unless noted
Procedure, shortened: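 Yeast carrying a defined mutation is treated with each compound, and growth is compared with that of vehicle-exposed cells to give inhibition.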

[6] = NCI Yeast Anticancer Drug Screen. Data for the mlh1 rad18 strain (AID 175); settings: S. cerevisiae mlh1 rad18 strain growth inhibition, stronger effect = higher value; at 50.0 µM unless noted
Procedure, shortened: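 Growth inhibition of the yeast strain was measured after compound exposure and expressed relative to vehicle-treated controls. The strain carries defined defects in DNA damage repair.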

Row | Structure (SMILES) | growth inhibition [1] | growth inhibition [2] | growth inhibition [3] | growth inhibition [4] | growth inhibition [5] | growth inhibition [6]
1 | CCOC(=O)C(=CNC(=S)Nc1c(CC)cccc1CC)C(=O)OCC | -26.2% | -38.4% | -2.9% | 4.65% | -5.15% | -59.9%
2 | CCOC(=O)/N=N/C(C)(C)OC(C)=O | -10.5% | 9.25% | -8.1% | -39.7% | -20.4% | -21.1%
3 | CC(=O)N1C(Nc2cnc3ccccc3c2)CCN1c1ccccc1 (stereo not given) | -31.4% | -48.6% | -13.8% | 0.4% | 1.25% | -14%
4 | CCCCCCCCCOCC(=O)O | 34.4% | 5.55% | 7.5% | 3.15% | 2.3% | 6.4%
5 | C#CCOc1ccc(C)cc1 | -0.55% | 5.35% | -7.05% | 9.25% | 2.55% | -10.1%
6 | CCCC1([N+](=O)[O-])c2ccccc2-c2ccc([N+](=O)[O-])cc21 (stereo not given) | 20.4% | 7.9% | 22.4% | 11% | 46.1% | 49.7%
7 | Clc1ccccc1NN(Cc1ccncc1)c1ccccc1Cl | 55.6% | 23.1% | 23.7% | 26.9% | 34.1% | 53.1%
8 | Cc1ccc(NC(=O)c2cccc(OP(=O)(O)Nc3ccc(C)cc3)c2)cc1 | -13.7% | 2.7% | 2.8% | 17% | -0.95% | -17%
9 | CN(C)c1cccc2ccccc12 | -1.25% | 9.1% | 20.7% | -24.3% | 6% | 18.9%
10 | NNC(=O)Cc1ccc(Cl)c2ccccc12 | 5.8% | -17.9% | 3.6% | -75.9% | -5.2% | 8.85%
11 | O=C(NO)c1ccccc1 | 17.1% | -29.6% | 11.6% | 21.8% | -4% | 27.8%
12 | Nc1nc(NCCO)c(NC=O)c(=O)[nH]1 | -11.6% | 6% | -2.6% | -34.4% | -13.8% | -1.35%
13 | CC1=C(C(=O)Nc2cc(=O)n(C)c(=O)n2C)C(c2cccc([N+](=O)[O-])c2)C(C(=O)Nc2cc(=O)n(C)c(=O)n2C)=C(C)N1 | 8.7% | 32.1% | 24.9% | 21.9% | 24.4% | 41.8%
14 | Cc1ccc2c(-c3cccc4ccccc34)c3ccccc3cc2c1 | 5.45% | 9.65% | -12% | -8.4% | 8.95% | -7.75%
15 | c1ccc2c(c1)Cc1cc3ccccc3cc1C2 | -32.2% | -44.9% | -29.5% | 0.75% | -33.2% | -27.8%
16 | OC1(c2cccc(C(F)(F)F)c2)CCN(C2CC2c2ccccc2)CC1 (stereo not given) | 87.2% (active) | 77.7% (active) | 90.8% (active) | 85.1% (active) | 84.3% (active) | 81.5% (active)
17 | N#C/C(=C\c1ccccc1)c1cccc(F)c1 | 28.9% | 24.6% | 18.2% | -4.05% | 15.7% | 11.4%
18 | O=C1OCc2ccccc21 | 3.2% | 7.8% | 11.2% | -26.7% | -6.05% | 3.15%
19 | COc1cc2c(c3oc4c(O)cccc4c(=O)c13)CC(C(C)(O)CO)O2 (stereo not given) | 24.2% | -11.6% | -23.4% | -9.25% | -42.8% | -33.6%
20 | CC(C)(C)C1CCC2(CC1)CCN(CCCN1CCOCC1)CC2 | 99% (active) | 98.4% (active) | 98.5% (active) | 97.3% (active) | 98.3% (active) | 97.8% (active)

Row | Structure (SMILES) | growth inhibition [1] | growth inhibition [2] | growth inhibition [3] | growth inhibition [4] | growth inhibition [5] | growth inhibition [6]
21 | COc1ccc2c(c1)[n+](=O)c(C(=O)CC(=O)C(=O)Nc1cccc(C)c1C)c(C)n2[O-] | 2.35% | 13.3% | -9.55% | 9.45% | 5.3% | 14.8%
22 | Cn1c2cccc3nnc4cccc(c4c32)n1C | -37.1% | -9.3% | -4.9% | 4.2% | -6.65% | -11.8%
23 | COc1ccc2c(c1)CCN1CCCc3ccccc3C21 (stereo not given) | 22.4% | 2.75% | 6.3% | 25.8% | 14.8% | -5.75%
24 | C[C@@]1(O)C2CC3CC1(c1ccccc1)CC(/C3=N/O)/C2=N\O (stereo not given in full) | -14.3% | -17.6% | -1.8% | 26.2% | -16.7% | 8.3%
25 | CC1(C)COC(c2ccc3c(c2)OCO3)N1 (stereo not given) | 0.5% | -8.45% | -5.7% | -19.6% | -9.75% | 0.6%
26 | O=C1CCCCC(=O)NCCCCCCN1 | -7.95% | -2.65% | -18.4% | -21.4% | -12.4% | 1.85%
27 | Cc1ccc(OCc2ccc([N+](=O)[O-])cc2)cc1 | 1.8% | -12.2% | -12.6% | 13.9% | -16.4% | -16.8%
28 | CCN(CC)CCn1c2ccccc2c(=O)c2c(OC)ccc(OC)c21 | 54.4% | 8.05% | 15.8% | 16.6% | 16.8% | 50.9%
29 | OCC(O)COc1ccc(F)cc1 (stereo not given) | 19.7% | -16.2% | -0.15% | 4.55% | -6.25% | -12.1%
30 | CCOC(=O)CC1(N)CC2c3ccccc3OC(=O)C2C(=O)N1 (stereo not given) | 10.6% | 15.1% | 6.15% | 0.45% | -2.8% | -33.6%
31 | CCOC(=O)c1ccc(N)nc1 | -3.75% | -3.3% | 5.35% | -13% | 7.95% | 18.6%
32 | CCCCCCCCCCCCCCCCNC(=O)C(=O)/C=C(\O)c1ccc(C)cc1 | 1.15% | -24.4% | 18.8% | -44.5% | 0.6% | 1.4%
33 | c1ccc(-c2cn(-c3ccccc3)nn2)cc1 | -1% | -4.5% | -13.7% | -22.9% | -28.8% | 0.6%
34 | COc1cccc(N2C(=O)C3c4[nH]c5ccccc5c4C4c5ccccc5CCC4C3C2=O)c1 (stereo not given) | -0.1% | 4.4% | 5.05% | 2.95% | -0.6% | 20.9%
35 | COc1ccc(/C=C2/C/C(=C/c3ccc(OC)cc3)C2=O)cc1 | 14.2% | 9.25% | 10.2% | 7.2% | 4.65% | 15%
36 | COC(=O)CCSCc1ccccc1 | 2.65% | 2.55% | -1.6% | -10% | 4.8% | 3.55%
37 | COc1cc(OC)c(/C=N/N=C(\N)NO)c(OC)c1 | -8.95% | 12.2% | -0.7% | 9.65% | -1.15% | -9.75%
38 | C[N+]1(Cc2ccco2)CCCCC1 | -12.6% | 9.65% | 0.15% | -14.4% | 9% | -6.85%
39 | COC1=CC(=O)C2CC=CC(CC(=O)O)C2(C)C1=O (stereo not given) | -0.95% | -2.4% | -0.35% | -21.9% | 7.3% | 4.5%
40 | COC(=O)CC1CCS(=O)(=O)C1 (stereo not given) | -6.6% | 6.35% | -5.7% | -37.4% | -4.4% | 0%

— PubChem BioAssay (NCI)
